According to PubChem BioAssay AID1619 (SRMLSC, 2009):
Out of some 220,000 compounds screened, about 830 (0.38%) were called active.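 The calls were made as follows: active = compound inhibiting the enzyme by more than half at any dose during confirmatory dose-response retesting; inconclusive = strong single-dose inhibitors picked by rank but not retested; inactive = the rest.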 The list is a sample of the results. Results with a measured potency or affinity are listed apart.

What follows are compounds tested against Leucine aminopeptidase (Plasmodium falciparum (isolate 3D7)) (UniProt Q8IL11) (assay: P. falciparum M17LAP inhibitors, primary screen, biochemical, fluorogenic H-Leu-NHMec substrate, 1536-well (AID 1619;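 also: plate controls were full reaction with DMSO carrier for no effect and no enzyme background for full effect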)). Conditions: recombinant M17LAP, H-Leu-NHMec fluorogenic kinetic assay; at 30 µM; active compounds read high.
Sequence of Leucine aminopeptidase (Plasmodium falciparum (isolate 3D7)) (Q8IL11 whole entry, looked up): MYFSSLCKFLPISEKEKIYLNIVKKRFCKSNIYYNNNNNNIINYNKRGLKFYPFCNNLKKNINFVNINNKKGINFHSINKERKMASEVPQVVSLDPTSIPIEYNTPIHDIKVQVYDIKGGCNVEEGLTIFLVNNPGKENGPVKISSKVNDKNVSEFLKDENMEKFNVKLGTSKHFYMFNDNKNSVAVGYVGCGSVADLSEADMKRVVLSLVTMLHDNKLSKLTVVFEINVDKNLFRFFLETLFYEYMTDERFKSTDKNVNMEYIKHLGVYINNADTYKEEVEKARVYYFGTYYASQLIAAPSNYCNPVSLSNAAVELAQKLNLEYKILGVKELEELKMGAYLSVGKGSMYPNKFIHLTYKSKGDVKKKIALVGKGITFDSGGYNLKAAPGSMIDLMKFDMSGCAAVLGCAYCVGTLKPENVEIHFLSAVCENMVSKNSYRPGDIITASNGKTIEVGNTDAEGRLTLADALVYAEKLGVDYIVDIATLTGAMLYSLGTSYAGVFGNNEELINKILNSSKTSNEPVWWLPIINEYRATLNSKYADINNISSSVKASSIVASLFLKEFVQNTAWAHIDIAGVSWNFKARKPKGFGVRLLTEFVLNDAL

inhibition, inactive:
CCN(CC)CCNc1nc(-c2cccs2)c(CC(=O)O)s1 0.71%
CCCc1cc(C(=O)Nc2sc(C)c(CC)c2C#N)no1 3.41%
O=C1/C(=C\c2ccco2)SC(=S)N1Cc1ccccc1 21.4%
O=C(Nc1ccc(O)cc1C(=O)O)c1ccc2c(c1)C(=O)N(Cc1ccco1)C2=O -9.39%
O=C(Nc1ccc(O)cc1)c1ccc2c(c1)C(=O)N(Cc1ccco1)C2=O 13.2%
O=C(O)c1ccc(COc2ccccc2/C=C2\NC(=O)N(Cc3ccccc3)C2=O)cc1 20.1%
O=C(CSc1nnc(-c2ccccc2)n1Cc1ccccc1)NNC(=O)c1ccccc1O 10.4%
O=C(CN1C(=O)S/C(=C\c2ccccc2)C1=O)NNC(=O)c1ccccc1O 9.15%
COC(=O)C1=C(C)N(Cc2ccccc2)C(=O)/C1=C\c1ccco1 23.3%
O=C(NNC(=O)c1ccccc1O)c1ccco1 20.5%
Cc1cccc(C(=O)NCCC(=O)Nc2nc(C)c(Cc3ccc4c(c3)OCO4)s2)c1 -0.81%
CC(C)NC(=S)N1CCN(c2ncccn2)CC1 -3.12%
COc1ccc(C(=O)NC2CCN(C(=S)Nc3ccc(C)cc3)CC2)cc1 3.35%
O=C(NC(Cc1ccccc1)C(=O)NC1CC1)OCc1ccccc1 (configuration not stated) 9.99%
CCCOc1ccc(OCCSc2nnc(N)s2)cc1 -4.02%
Cc1cc(C)c(/C=N/NC(=O)c2nnn(-c3nonc3N)c2COc2ccc(F)cc2)c(C)c1 11.6%
CC(=O)Nc1nc(COc2ccccc2)cs1 -12.2%
O=[N+]([O-])c1ccc(N2CCN(S(=O)(=O)c3ccccc3)CC2)cc1NCCN1CCOCC1 -0.09%
CCOC(=O)c1cc(NC(=O)c2cccnc2)ccc1N1CCOCC1 -6.5%
Cc1ccnc(SCC(=O)N2CCCc3ccccc32)n1 -6.82%
O=S(=O)(Nc1cccc2c1CCCC2)c1cccc(C(F)(F)F)c1 -8.32%
COc1ccc([N+](=O)[O-])cc1NC(=O)Cc1ccc(Cl)cc1 8.59%
COc1cc([N+](=O)[O-])ccc1NC(=O)Cc1ccc(C)cc1 -2.2%
CC(=O)c1ccc(NC(=O)CSc2nnc(-c3ccco3)c(-c3ccco3)n2)cc1 22.5%
Cc1ccc(NC(=O)CSc2nnc(-c3ccco3)c(-c3ccco3)n2)cc1 53.2%
Cc1ccccc1NC(=O)CSc1nnc(-c2ccco2)c(-c2ccco2)n1 42.7%
Cc1cccc(NC(=O)CSc2nnc(-c3ccco3)o2)c1C 0.69%
CC1CN(Cc2nnc(-c3ccccc3)o2)CC(C)O1 (configuration not stated) 3.22%
Cc1c(NC(=O)CN2C(=O)c3cccc4cccc2c34)c(=O)n(-c2ccccc2)n1C 29.2%
COc1cccc(CNC(=O)C2CCC(CNc3c(N4CCC(C)CC4)c(=O)c3=O)CC2)c1 (configuration not stated) -8.13%
O=C(CCc1ccccc1)NNC(=S)Nc1ccc(F)cc1 5.08%
CC(C)(C)Sc1ccc(/C=N/O)cc1[N+](=O)[O-] -1.67%
CC(C)CSC1=NSC2=NC(=O)/C(=C\c3cccs3)C(=N)N12 9.74%
N=C1/C(=C/c2cccs2)C(=O)N=C2SN=C(SCc3ccccc3)N12 14.2%
O=C(CN1CCc2ccccc2C1)N1CCN(S(=O)(=O)c2ccccc2)CC1 7.42%
CCOc1ccc2nc(NC(=O)C(NS(=O)(=O)c3cccc4nsnc34)C(C)C)sc2c1 (configuration not stated) -8.83%
CC1(C)Cc2sc3c(=O)[nH]c(=S)[nH]c3c2CO1 6.75%
CCCSc1nc2c3c(sc2c(=O)[nH]1)CC(C)(CC)OC3 (configuration not stated) -0.94%
CCOC(=O)c1c(NC(=O)/C=C/C(=O)O)sc(C)c1-c1ccc(C)c(C)c1 8.96%
COC(=O)c1c(NC(=O)/C=C/C(=O)O)sc(C)c1-c1ccc(C)cc1 14.7%
COCCNc1nc2nonc2nc1N1C[C@H]2CC[C@H]1C2 8.08%
COc1ccc(N2CCN(CCCNC(=O)C3(S(=O)(=O)c4ccc(Cl)cc4)CC3)CC2)cc1 16%
COc1cc(NC(=O)CN2CCN(Cc3ccc4c(c3)OCO4)CC2)cc(OC)c1 19.9%
Cc1ccc(NC(=O)C2CCCCC2C(=O)O)cc1C (configuration not stated) 16.6%
O=C(Nc1ccc2c(c1)CCC2)C1CCCO1 (configuration not stated) 6.84%
Cc1ccc(NC(=O)C2CCCCC2C(=O)O)cc1Cl (configuration not stated) 77.4%
O=C(O)C1CCCCC1C(=O)Nc1ccc(Cl)cc1 (configuration not stated) 54.6%
O=C(NNC(=O)C1CC=CCC1C(=O)O)c1ccc(Cl)cc1 (configuration not stated) 7.35%
Cc1onc(-c2ccccc2Cl)c1C(=O)Nc1ccccc1C(=O)NC(C)C 9.44%
COc1cc(C(=O)NC(C)c2cnn(-c3ccccc3C)c2C)cc(OC)c1OC (configuration not stated) 5.89%
COC(=O)c1c(NC(=O)CSc2ncnc3[nH]ncc23)sc2c1CCC2 33%
CN(C)S(=O)(=O)c1cccc(CSc2cccc[n+]2[O-])c1 -1.76%
Cc1ccc2cc(CCNC(=O)C(=O)c3c[nH]c4ccccc34)c(=O)[nH]c2c1 -4.94%
COC(=O)c1cc(Cl)c(NC(=O)c2cc3ccccc3o2)cc1OC -2.34%
O=C(c1ccc(Br)cc1)c1cc(-c2ccccn2)c(N2CCOCC2)s1 5.58%
Cc1csc2c(SCC(=O)NNS(=O)(=O)c3cccc(C(F)(F)F)c3)ncnc12 -12.4%
CC1(OC(=O)C2CCCC2)C(=O)C=C2C=C(c3ccsc3)N(c3ccccc3)C=C2C1=O (configuration not stated) -5.77%
O=C(OCCN1C(=O)c2ccccc2C1=O)c1ccco1 15.3%
CCN1CCN(Cc2ccc(NC(=O)Nc3ccccc3)cc2)CC1 50.7%
COc1ccc(NC(=O)Nc2ccc(C(=O)N3CCOCC3)cc2)c(OC)c1 -5.93%
CCN1CCN(Cc2ccc(NC(=O)Nc3ccccc3OC)cc2)CC1 -5.76%
Cc1ccc(NC(=O)Nc2ccc(C(=O)N3CCOCC3)cc2)cc1 41%
